Whole data set: some 18,000 sequences, median “log2 normalized intensity” near 0.36, cut for the highest 2% near 7.3. What follows is part of a selection rich in the highest values, with near analogues and random picks from the rest.

The assay deals with T1, HNF4alpha8 (COS-7 nuclear extract) (Homo sapiens, UniProt P41235-5 1-452).
T1 sequence: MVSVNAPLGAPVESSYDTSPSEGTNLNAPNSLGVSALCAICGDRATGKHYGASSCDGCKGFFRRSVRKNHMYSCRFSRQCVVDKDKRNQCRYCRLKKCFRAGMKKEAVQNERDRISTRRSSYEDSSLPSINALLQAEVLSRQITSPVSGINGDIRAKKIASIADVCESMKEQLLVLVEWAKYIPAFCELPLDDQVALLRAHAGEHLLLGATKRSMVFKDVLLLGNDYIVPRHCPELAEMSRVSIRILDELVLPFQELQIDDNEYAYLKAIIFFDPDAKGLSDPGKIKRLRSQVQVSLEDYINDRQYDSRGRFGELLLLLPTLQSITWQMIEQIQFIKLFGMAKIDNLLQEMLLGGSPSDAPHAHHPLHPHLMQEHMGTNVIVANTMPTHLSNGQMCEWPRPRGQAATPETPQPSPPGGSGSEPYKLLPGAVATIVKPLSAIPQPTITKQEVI
Put plainly: protein-binding microarray; COS-7 nuclear extract on double-stranded Agilent 4x180k PBM; binding buffer, salt, pH and temperature not given in the material; high values mean tight binding. To be noted: chain copies: 2; label: 3' end of strand 1 on the slide; dsDNA, one strand shown. Put shortly: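 Double-stranded oligonucleotides of ~60 nt, representing ~44,000 test sequences in quadruplicate, made up a custom Agilent SurePrint G3 4x180k array. Nuclear extracts from COS-7 cells transiently transfected by CaPO4 with a human HNF4α isoform expression vector were applied, and bound HNF4α was imaged at 2-µm resolution on an Agilent G2565CA scanner. Binding signal refers to the background-corrected, normalized gProcessedSignal output of Agilent software.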
Consider “GGACTTGATCCATTCTACCCCTGTGGTTGAGCCTAGGGAGATTAGAGTATCGGTCGA”, for which the binding signal was 2.5 log2 normalized intensity.
In the case of “GTCTGACCAACCTGTCCAAAGGTCATCTGTGCCTAGGGAGATTAGAGTATCGGTCGA” it was 7.75 log2 normalized intensity; in that of “TAGGTACTATTATTAGAGTCCCTTTTTTAGGCCTAGGGAGATTAGAGTATCGGTCGA”, 0.509 log2 normalized intensity.
In the case of “GTTGCCTGTGAGTCAGGTACCTGCTTCTGCGCCTAGGGAGATTAGAGTATCGGTCGA” it was 0.609 log2 normalized intensity; in that of “GCAAAGTTCAACCCTGAATGTGTGCTGGCCGCCTAGGGAGATTAGAGTATCGGTCGA”, 1.12 log2 normalized intensity; in that of “AAGACAGGGGCTATTTCTGACCTTTGCACCGCCTAGGGAGATTAGAGTATCGGTCGA”, 10.2 log2 normalized intensity.
As to “TTTGTCACATTCCAGACTTTGTACAAGGGCGCCTAGGGAGATTAGAGTATCGGTCGA”, the binding signal was determined as 3.1 log2 normalized intensity.
As for “CAGAAGCAATCACAAGGAATGCCCTTATCTGCCTAGGGAGATTAGAGTATCGGTCGA”, the figure is 2.11 log2 normalized intensity; as for “CAATGACCTTTGACCCTTCTCTGGGAGAAAGCCTAGGGAGATTAGAGTATCGGTCGA”, 8.44 log2 normalized intensity; as for “CCGGACATGGAGAGGTGAGACACGTGTGCCGCCTAGGGAGATTAGAGTATCGGTCGA”, -0.118 log2 normalized intensity.
Turning to “CCAATTCACAGAACTCCCTAAGTGGCCTCAGCCTAGGGAGATTAGAGTATCGGTCGA”, the binding signal was 0.0537 log2 normalized intensity.
As for “ACTACCTCTTTAGGCTGGACTCTGACCCATGCCTAGGGAGATTAGAGTATCGGTCGA”, the figure is 7.54 log2 normalized intensity.
In the case of “CTTGACCTTTGATCCAGGCTCAGTGGGCGTGCCTAGGGAGATTAGAGTATCGGTCGA” it was 5.72 log2 normalized intensity; in that of “GGAGAGAGTTTGGCCCCAGTTCCCATGGACGCCTAGGGAGATTAGAGTATCGGTCGA”, 1.45 log2 normalized intensity.
In the case of “CCAACACAGAAGCCTTTTGTTCTTTGTGTGGCCTAGGGAGATTAGAGTATCGGTCGA”, the binding signal was determined as 1.47 log2 normalized intensity.
In the case of “AGACCTTTGACATCACCTAACTTGTGGCTGGCCTAGGGAGATTAGAGTATCGGTCGA” it was 1.49 log2 normalized intensity; in that of “ATGGTGTTTGCTTTGTGAAGGCTTATCTGCGCCTAGGGAGATTAGAGTATCGGTCGA”, 0.591 log2 normalized intensity; in that of “GCTGGGTCAAAGTGTATGCATATTTTAAGTGCCTAGGGAGATTAGAGTATCGGTCGA”, 2.27 log2 normalized intensity.
Regarding “TTCTGCCCCTTGCTCCTGCTTGCTGGCTTTGCCTAGGGAGATTAGAGTATCGGTCGA”, the binding signal amounted to 1.35 log2 normalized intensity.
As for “GCTTACAACTCTAAGGGGGAAAGTCCACGTGCCTAGGGAGATTAGAGTATCGGTCGA”, the binding signal was determined as 4.61 log2 normalized intensity.
As for “GAGAGAGAGAGAGGTGGGCAAAGGTCTCAAGCCTAGGGAGATTAGAGTATCGGTCGA”, the figure is 3.68 log2 normalized intensity; as for “AAATATTGTCAGTGAGGAATGTGCAAACGGGCCTAGGGAGATTAGAGTATCGGTCGA”, 0.32 log2 normalized intensity.
In the case of “AAATTATTACTCCCACCGTGTGTGCACTTTGCCTAGGGAGATTAGAGTATCGGTCGA” it was 3.9 log2 normalized intensity; in that of “TGCTCACGTTTTCCTGCTGACCCTCTCCCCGCCTAGGGAGATTAGAGTATCGGTCGA”, 4.22 log2 normalized intensity; in that of “TGAGCACATTCTTCAATATCAGTGGCACTCGCCTAGGGAGATTAGAGTATCGGTCGA”, 0.295 log2 normalized intensity.
In the case of “GATGAGTGACCTTTGACCTCAGAGAGCCGGGCCTAGGGAGATTAGAGTATCGGTCGA” it was 9.88 log2 normalized intensity.
Regarding “GTGCACTTTGACCCTGCTGTAGTGTGTAAGGCCTAGGGAGATTAGAGTATCGGTCGA”, the binding signal was found to be 5.69 log2 normalized intensity.
In the case of “TCTTATTTACCGAAATGTGGGTGAGGCTGTGCCTAGGGAGATTAGAGTATCGGTCGA” it was 1.67 log2 normalized intensity; in that of “GTCCAAAGGTCAGCAAGCCTGGAGTTCTGAGCCTAGGGAGATTAGAGTATCGGTCGA”, 5.05 log2 normalized intensity; in that of “AAGAAACTCGTGGCATTTTTGCCCCTGCCCGCCTAGGGAGATTAGAGTATCGGTCGA”, 3.61 log2 normalized intensity.
Consider “TTTTTGAGATGGAATCTTGCCCTGTCGCCCGCCTAGGGAGATTAGAGTATCGGTCGA”, for which the binding signal was 3.19 log2 normalized intensity.
In the case of “GGCATTCTGACCTTTGTCTCCAGGCAAACTGCCTAGGGAGATTAGAGTATCGGTCGA” it was 5.6 log2 normalized intensity; in that of “GGGTAACTGACCTTGTTGCCCACCCCCCAAGCCTAGGGAGATTAGAGTATCGGTCGA”, 5.8 log2 normalized intensity; in that of “GACAGCTGGGCCCTGCCTGACCTGCCCTTTGCCTAGGGAGATTAGAGTATCGGTCGA”, 5.01 log2 normalized intensity.
As for “CGGGTATGTGGGGCGTGTGTTAGACTTTGGGCCTAGGGAGATTAGAGTATCGGTCGA”, the figure is 4.91 log2 normalized intensity.
As for “CAGAGGCTTCCTCTTTGGTGCAAAGGTCAGGCCTAGGGAGATTAGAGTATCGGTCGA”, the figure is 7.47 log2 normalized intensity; as for “CTCCCCCACGACAGAATTGACTCTTCGTTTGCCTAGGGAGATTAGAGTATCGGTCGA”, 2.63 log2 normalized intensity; as for “TTATCTCAGATGAGACTTTGGACTTTTGAAGCCTAGGGAGATTAGAGTATCGGTCGA”, 8.04 log2 normalized intensity.
“CTTTATCCTACAAGGGAGATAAACTTTATCGCCTAGGGAGATTAGAGTATCGGTCGA”: the binding signal amounted to 0.672 log2 normalized intensity.
In the case of “ACATCAGAAGTTGGACTTTGTACATTCCAAGCCTAGGGAGATTAGAGTATCGGTCGA” it was 8.13 log2 normalized intensity.
As for “GTACTTTGTACATGGGAATAGACATTCCAGGCCTAGGGAGATTAGAGTATCGGTCGA”, the figure is 1.99 log2 normalized intensity.
In the case of “CCATTTATAAGAAACTGCTCCTGCTTGGGAGCCTAGGGAGATTAGAGTATCGGTCGA” it was -0.881 log2 normalized intensity.
